# Experimental data: ChEMBL document CHEMBL4513216, “Probing the Open Global Health Chemical Diversity Library for Multistage-Active Starting Points for Next-Generation Antimalarials” (ACS Infect Dis, 2020)
# Out of some 69,000 compounds screened, about 8,600 (12%) showed an effect of 50% or more. For the sample, strong results were picked, then their nearest neighbours and some compounds at random.
# Test system: Plasmodium berghei
# Assay: Screen against P. berghei liver stage (PbLuc), transformed with Luciferase, at 10uM
# Type: functional, HepG2
# Conditions: tested at 10 uM
row,Structure (SMILES),INHIBITION [%]
1,Oc1nc(N2CCCC2)nc2nccc(-c3ccccn3)c12,-13
2,CCC(=O)N1CCN(c2nc(C)nc3c(C)nn(C)c23)CC1,27.5
3,O=C(NCC(c1cccs1)N1CCOCC1)c1ccc(F)cc1Cl (stereo not given),-14.5
4,Cc1nccc([C@@H]2C[C@@H]3CCN(Cc4cccs4)C[C@H]3O2)n1,-32.6
5,CCc1nnc(S(=O)(=O)Cc2cc(Cl)c3c(c2)OCO3)n1C,24.8
6,CN1CCN(C(=O)COCc2nc(-c3ccncc3)no2)CC1,11.4
7,Cc1n[nH]c(C)c1-c1cc(-c2ccc[nH]2)nc(N)c1C#N,7.22
8,COc1coc(CN2CCCC3(CCC(=O)N(C4CC4)C3)C2)cc1=O (stereo not given),53.6
9,Cn1cc(C2CC(=O)NC23CCN(C(=O)NC2CC2)CC3)cn1 (stereo not given),62.9
10,O=C(CCn1c(=O)oc2ccccc21)NCC(O)c1ccc(F)c(F)c1 (stereo not given),-12.5
11,COc1ccc(CCNC(=O)NCC(O)c2cccc(F)c2)cc1 (stereo not given),12.7
12,CC(C)[C@@H]1CN(CCOc2ccccc2)C[C@H]1NS(=O)(=O)N(C)C,33.2
13,Cc1occc1C(=O)N1CCCC2(CCN(CCN3CCCC3)C2=O)C1 (stereo not given),23.5
14,NC(=O)NCC(=O)N1C[C@@H]2CC[C@H]1CN(C1Cc3ccccc3C1)C2,21
15,Cc1c(NCc2cccc(C#N)c2)cccc1S(=O)(=O)NC1CC1,67.5
16,COc1ccc(N2CCC(N(C)C(=O)C(C)SC)CC2)cc1 (stereo not given),60.4
17,O=C(NCCNc1ccc(C(F)(F)F)cn1)c1cc(Cl)ccc1F,37.3
18,CC(=O)N1CCn2c(-c3ccccc3)cnc2C12CCNCC2,33
19,COCCC1CCCCN1C(=O)c1coc(COc2ccccc2F)n1 (stereo not given),29.735
20,CN1CCN(Cc2cn3c(n2)CN(Cc2cccnc2)CC3)CC1,30.7
21,Cc1noc(C)c1CN1CCc2ncnc(-c3ccc(F)cc3)c2CC1,67.5
22,Cc1nc(N2Cc3cnn(Cc4ccc(F)cc4)c3C2)no1,12.8
23,Cc1nn(C)c(C)c1CC(=O)N1CCCC(CNS(C)(=O)=O)C1 (stereo not given),50.2
24,O=C(CC1[C@H]2CN(Cc3ccc(F)cc3)C[C@@H]12)N1CCCC1 (stereo not given in full),-7.28
25,COCC(=O)NC(CC(C)C)c1nc2cccnc2n1C (stereo not given),-0.232
26,CCN(Cc1cnn(C)c1)C(=O)c1ccc(C)c(N2CCNC2=O)c1,28.2
27,CC(C)n1ccc2c(NC(=O)c3n[nH]c4c3CCC4)cccc21,76.9

row,Structure (SMILES),INHIBITION [%]
1,CN(C(=O)c1ccco1)c1nc2c(s1)CCCC2,-68.6
2,COc1cccc2c1OCC(C(=O)N(C)CCCc1cnn(C)c1)C2 (stereo not given),40.9
3,CC(=O)NCCCNC(=O)N1CCN(c2cc(F)ccc2F)CC1,-15
4,Cc1cnn(CC(=O)N2CCCN(c3ncccc3C#N)CC2)c1,-14.7
5,COc1cccc(CN2CCCC3(CCN(C(=O)N4CCCC4)C3)C2)c1 (stereo not given),8.74
6,O=C(CCCn1cnnn1)N1CCC(c2ccncc2)CC1,31.4
7,CO[C@@H]1CC[C@H]2[C@H]1OCCN2C(=O)COc1ccc(F)cc1,29.6
8,O=C(c1ccc[nH]1)N1CCn2cc(CN3CCCC3)nc2C1,18.8
9,NCc1ccnc(Oc2ccccc2)c1,-18.5
10,Cc1csc(NC(=O)c2ccc(NC(=O)N3CCOCC3)cc2)n1,-37.4
11,CC(CNC1CCN(Cc2ccncc2)CC1)c1ccc(F)cc1F (stereo not given),-0.275
12,COC(=O)CC1CN(Cc2ccn(-c3ccc(F)cc3)n2)CCO1 (stereo not given),52.2
13,Cc1cccc(C)c1Nc1noc2c1CN(C(=O)c1cn(C)cn1)CC2,25.4
14,COC(=O)C1(NCC(=O)Nc2cc(C)ccc2OC)CCCCC1,5.11
15,Cn1ccc(C(=O)NCc2cccc(Cn3ccnc3)c2)cc1=O,31.4
16,COc1ccc(C(C)n2ccnc2-c2cc3n(n2)CCCNC3)cc1F (stereo not given),-2.34
17,Cc1cc(CNc2ccccc2N2CCCCC2)no1,28.6
18,Cc1cc(C2CCCN(CCc3ccccn3)C2)n[nH]1 (stereo not given),-0.0706
19,COc1ccccc1CN(C)C(=O)CN1C(=O)OC[C@@H]1c1ccccc1,28.5
20,CCCSCC(=O)Nc1ncn(CC(=O)NCc2ccccc2)n1,12.2
21,CC1(C)CNC(=O)CN(C(=O)COc2ccccc2)C1,55.5
22,Cc1ccn(-c2cccc(C(=O)N3CCCC(n4ccnc4C)C3)c2)n1 (stereo not given),44.8
23,NC(=O)c1ccc(-n2ccnc2-c2cccc(O)c2)cc1N1CCCC1,63.5
24,CC1CCCCN1CCNC(=O)c1ccn(-c2ccc(F)cc2)n1 (stereo not given),34.1
25,CC(c1ccon1)N(C)Cc1cc(O)c2cc(F)ccc2n1 (stereo not given),36
26,Cc1nc(CN2CCC(N(C)Cc3noc(C(C)C)n3)C2)oc1C (stereo not given),11.4
27,Cc1cnn(CC2CCCN2C(=O)Cc2c(C)noc2C)c1 (stereo not given),29.4

row,Structure (SMILES),INHIBITION [%]
1,COCC(O)CN(C)c1cc(C(F)(F)F)nc(-c2cccnc2)n1 (stereo not given),85.1
2,Cn1ccc(C(=O)N2CCOC3(COCCN(CC4CC4)C3)C2)n1 (stereo not given),-25.1
3,Cc1cnn(CC(C)NCC(=O)Nc2ccc(Cl)cn2)c1 (stereo not given),-100
4,COc1cc(-n2cccc2)c(Cl)cc1C(N)=O,-90.8
5,O=C(CSc1ccccc1)N1C[C@@H]2CC[C@H]1CN(Cc1ccncc1)C2,10.4
6,OCC(CO)N1CCC(c2nccnc2Nc2cnccn2)CC1,-42.9
7,CSCC(CCO)NC(=O)Nc1ccc(C)cc1C (stereo not given),-7.53
8,CC[C@@H](C)[C@@H](N)C(=O)Nc1cccc(-c2cnc(N)nc2)c1,17.4
9,NC(=O)C1CCN(C(=O)c2cccn2Cc2cccs2)CC1,-12.1
10,COCc1noc(Cn2c(=O)[nH]c3ccccc32)n1,74
11,CNc1ncccc1CN1CCN2CCN(C)CC2C1 (stereo not given),53.8
12,CCCc1nc(C(=O)NC(COC)c2ccnn2C)cs1 (stereo not given),16.3
13,Cc1cc2n(n1)CC(CNC1CCN(Cc3ccccn3)CC1)CN2 (stereo not given),50.2
14,CCS(=O)(=O)NC(CCSC)C(=O)Nc1ccc(C)cc1C (stereo not given),31.2
15,O=C(NCCCNC(=O)C1CCC1)NCCn1cccc1,54.4
16,CCc1ccc(S(=O)(=O)NCCC(O)c2ccoc2)s1 (stereo not given),15.4
17,O=C(NCCCn1nc2ccccn2c1=O)NCC(C1CC1)C1CC1,-20
18,O=C(Cc1csc(-c2ccco2)n1)N1CCN(c2nccs2)CC1,-21.7
19,CN1CCCN(C(=O)c2csc(-c3ccc(C(F)(F)F)cc3)n2)CC1,42.3
20,COc1c[nH]c(C(=O)Nc2nc(C(C)(C)C)cs2)cc1=O,29.4
21,Cc1cc(C(=O)N2CCC3(CC2)CC(c2cccnc2)C(=O)N3)no1 (stereo not given),-31.3
22,O=C(NCc1ccc(F)cc1)N1CCN(CC(O)C2CC2)CC1 (stereo not given),30.8
23,CC(C)CCN1C[C@@H]2C[C@H](C(=O)Nc3ccccc3)[C@H](C1)O2,33
24,CN1CC[C@]2(CN(Cc3cccs3)C[C@H]2c2ccccc2)C1=O,24.9
25,O=C1NCCCCC1SCc1coc(-c2ccc(F)cc2)n1 (stereo not given),82.7
26,O=C1COC2(CCN(Cc3cccs3)CC2)CN1c1cccnc1,10.7
27,CN1CC(c2ccccc2)CC12CCN(C(=O)c1c(Cl)cnn1C)CC2 (stereo not given),55.1

row,Structure (SMILES),INHIBITION [%]
1,CC(C)c1n[nH]c(C(=O)NC(C)c2ccncc2)c1Br (stereo not given),-9.76
2,Cc1ccc(=O)n(CC2(O)CCN(Cc3cnc(N(C)C)nc3)CC2)n1,14.7
3,NC(=O)CC1CCN(C(=O)NCCc2ccc(Cl)s2)CC1,-17.6
4,CO[C@H]1CCN(C2CCOCC2)C[C@@H]1Cc1ccccc1,-8.51
5,Cc1ccc(C(=O)NCc2cccnc2N(C)C)s1,-85
6,O=C(NCC1CC2(CO1)CN(c1ncccn1)C2)C1CCC1 (stereo not given),27.6
7,Cc1cc(N(C)Cc2ncc[nH]2)nc(-c2cccnc2)n1,-18.5
8,NC(=O)c1cc(-n2cc(-c3cccc(C(=O)O)c3)cn2)cs1,5.17
9,CCCNC(=O)c1cc(Br)c2c(c1)OCCO2,31.2
10,CN1CCN(c2ccc(NCc3ccc([S+](C)[O-])cc3)cn2)CC1 (stereo not given),47.4
11,CC(C)Cc1nc(C[S+]([O-])CC(=O)NCc2ccccc2)no1 (stereo not given),-5.1
12,COc1nn(C)c2c1CCCN(C(=O)c1cccn1C)C2,8.67
13,CCc1nc(N2CCN(c3ncccc3C#N)CC2)c2cnn(C)c2n1,53.7
14,Cc1noc(C)c1CN1CCn2cc(CN3CCCCC3)nc2C1,-33.1
15,CN(C)[C@H]1CN(C(=O)CCCc2ccc(F)cc2)C[C@@H]1C1CC1,28.4
16,Cc1cnn(Cc2cccc(OCC(N)=O)c2)c1,40.7
17,CNCCc1nc2cc(F)ccc2[nH]1,-2.37
18,Cc1cccc(OC2CCN(c3nccnc3C#N)CC2)n1,11.4
19,COCc1cc(NCCc2ccc(S(N)(=O)=O)cc2)n2nccc2n1,26.6
20,CC(C)c1noc(C(C)N2CCN(Cc3nc4ccccc4[nH]3)CC2)n1 (stereo not given),53.3
21,Cc1ccccc1NC(=O)N1CC[C@@H]2CN(CC(C)C)S(=O)(=O)[C@@H]2CC1,-13.4
22,Cc1nc(C)n(CC2CN(CCOc3ccc(C#N)cc3)CCO2)n1 (stereo not given),42
23,CCOC(=O)C1(Cc2cccc(OC)c2)CCN(Cc2ncc[nH]2)CC1,57.6
24,CC(Cn1cccn1)C(=O)N1CCCN(Cc2cscn2)CC1 (stereo not given),-0.29
